A selection: hits, their analogues and other compounds. The true share with any hit is near 6.3%.
Mdm2-MdmX inh: disrupts the human Mdm2-MdmX interaction; hit rate 3% among 330,000; SaOS-2 split-luciferase Mdm2/MdmX complementation, luminescence; inhibition, % at 8 µM;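 active = inhibition of at least 50% at 8 µM in the primary screen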
Target sequence (O15151 whole entry, looked up): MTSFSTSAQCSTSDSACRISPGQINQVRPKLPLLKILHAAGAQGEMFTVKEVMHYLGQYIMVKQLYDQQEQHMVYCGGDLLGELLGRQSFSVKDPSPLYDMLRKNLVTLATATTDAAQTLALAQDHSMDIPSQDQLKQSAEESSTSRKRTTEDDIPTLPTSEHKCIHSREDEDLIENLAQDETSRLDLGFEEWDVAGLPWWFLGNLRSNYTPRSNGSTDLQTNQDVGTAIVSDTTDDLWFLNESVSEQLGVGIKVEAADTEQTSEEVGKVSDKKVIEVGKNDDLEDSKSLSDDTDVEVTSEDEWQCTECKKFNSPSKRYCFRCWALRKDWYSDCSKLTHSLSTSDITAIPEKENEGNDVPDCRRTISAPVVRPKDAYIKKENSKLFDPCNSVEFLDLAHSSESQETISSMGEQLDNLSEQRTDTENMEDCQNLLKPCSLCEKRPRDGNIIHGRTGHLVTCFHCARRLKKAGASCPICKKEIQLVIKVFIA
Target sequence (Q00987 whole entry, looked up): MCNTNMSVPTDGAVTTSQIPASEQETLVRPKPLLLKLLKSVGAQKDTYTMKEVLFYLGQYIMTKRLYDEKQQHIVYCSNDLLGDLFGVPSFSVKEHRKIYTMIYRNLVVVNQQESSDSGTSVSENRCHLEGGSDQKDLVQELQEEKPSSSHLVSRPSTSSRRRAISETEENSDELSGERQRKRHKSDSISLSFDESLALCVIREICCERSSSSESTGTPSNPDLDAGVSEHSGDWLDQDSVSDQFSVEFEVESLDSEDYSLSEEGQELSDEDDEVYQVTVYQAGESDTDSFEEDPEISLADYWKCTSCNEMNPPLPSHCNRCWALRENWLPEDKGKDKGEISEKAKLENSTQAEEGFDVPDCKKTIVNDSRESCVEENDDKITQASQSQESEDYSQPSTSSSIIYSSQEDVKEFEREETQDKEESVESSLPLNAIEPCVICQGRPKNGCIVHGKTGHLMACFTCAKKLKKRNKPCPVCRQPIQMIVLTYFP
tim23-1 inh: inhibits growth of tim23-1 mutant yeast | S. cerevisiae tim23-1 growth, BacTiter-Glo luminescence, 24 h | inhibition, % at 20 µM | hit rate 1.3% among 330,000;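 active = growth inhibition of the mutant yeast at or above 50%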;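 also: temperature-sensitive mutant grown at 25 °C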
TIM10 inh: TIM10 yeast growth inhibition; S. cerevisiae TIM10 strain growth, BacTiter-Glo luminescence, 24 h; inhibition, % at 10 µM; hit rate 1.4% among 330,000; AID 463195;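 active = inhibition of 40% or more at the single tested concentration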;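 also: wild-type TIM10 isogenic control strain grown at permissive 25 °C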
tim10-1 inh: tim10-1 yeast growth inhibition. inhibition, % at 20 µM. hit rate 2.2% among 330,000. S. cerevisiae tim10-1 ts strain growth, BacTiter-Glo, 24 h;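 active = inhibition of at least 40%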;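 also: mutant grown at 25 °C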
MPTP block: blocks calcium-induced mitochondrial swelling; isolated mouse mitochondria, Ca2+ swelling absorbance, 30 min; hit rate 1.4% among 360,000; inhibition, % at 10 µM;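 active = inhibition of 50% or more, scaled per plate between neutral and stimulator controls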
tim10-1 confirm: confirmation of tim10-1 mutant yeast growth inhibitors; shares compounds with tim10-1 inh; S. cerevisiae tim10-1 ts strain growth, BacTiter-Glo, 24 h; inhibition, % at 20 µM; hit rate 56% among 7,400;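 active = inhibition of yeast growth at or above a set limit in either of two repeat tests at 20 µM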;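 also: tim10-1 mutant grown at permissive 25 °C to find synthetic lethal compounds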
tim10 confirm: TIM10 yeast growth inhibition, confirmed | S. cerevisiae tim10 strain growth, BacTiter-Glo luminescence, 24 h | inhibition, % at 10 µM | shares compounds with TIM10 inh | AID 463215 | hit rate 63% among 4,600;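 active = inhibition of yeast growth at or above a set limit in either of two replicates at 10 µM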; also: this counterscreen used the strain with wild-type TIM10
Numbers stand for hits; – = inactive; · = not tested or not shown.

SMILES	Mdm2-MdmX inh	tim23-1 inh	TIM10 inh	tim10-1 inh	MPTP block	tim10-1 confirm	tim10 confirm
CCN(C(=O)COC(=O)/C(=C/c1ccccc1)n1nnnc1C)C1CCCCC1	–	–	41	42	–	38	45
O=C(NCc1ccccc1)C1C(c2ccccc2)=Nc2ccccc2N1C(=O)c1cccnc1 (stereo unspecified)	·	·	·	·	–	·	·
CC1=CCC[C@@H]2[C@]3(CC/C(=C/CO)CO)CO[C@@]2(C1)[C@@H](O)C[C@H]3C	·	·	·	·	–	·	·
Fc1ccc(COc2ccc(Br)cc2CNCc2ccncc2)cc1	–	–	–	–	–	·	·
CC1(C)OC(=O)C2=C(C[C@@H](C3CCCC3)O[C@H]2c2ccc(Cl)cc2)O1	·	·	·	·	–	·	·
COc1ccc(OC)c(C2C=C(C34CC5CC(CC(C5)C3)C4)NC(=S)N2)c1 (stereo unspecified)	–	–	40.6	46.7	–	–	–
Oc1cc(NCc2cccnc2)ccc1-c1nc2ccccc2o1	–	–	55.4	46.8	–	–	39.0
COc1ccc(-c2csc(C(C)(O)c3ccc(OC)cc3)n2)cc1 (stereo unspecified)	·	·	·	·	–	·	·
CC(C(=O)NC1CCCC1)n1c(C2CCCC2)nc2ccccc21 (stereo unspecified)	·	·	·	·	–	·	·
COc1ccc2[nH]cc(/C=C/C(=O)c3ccccc3)c2c1	–	–	71	61	–	52	74
COc1ccccc1-c1cc(C(=O)NC(C)C)no1	–	–	–	–	–	·	·
COc1cccc(C(=O)Nc2nc3ccccc3s2)c1	–	–	–	–	–	·	·
COc1cc(/C=C2\C(=O)N(c3ccc(NC(C)=O)cc3)N=C2c2ccccc2)ccc1O	–	–	–	–	–	·	·
S=c1[nH]nc(COc2ccccc2)n1/N=C/c1ccc(Br)s1	–	–	46.2	47.3	–	33.8	49.0
COc1cc2c(cc1NS(=O)(=O)N1CCCC1)oc1ccccc12	–	–	47	43	–	–	43
CCOC(=O)[C@]12CCC=C1N(CCC1=CCCCC1)C(=O)[C@H](CC(=O)N1CCOCC1)C2	·	·	·	·	–	·	·
COc1cc(/C=N/N(C)c2ccccc2)cc(Cl)c1O	–	–	40.4	47.7	–	–	–
O=C(NC(=S)Nc1ccccc1N1CCCCC1)c1cccs1	–	–	52	43	–	34	61
Cc1cccc(-n2cc(CN(C)Cc3nccn3C)c(-c3cccc(F)c3)n2)c1	–	–	44.9	43.2	–	–	43.5
O=C(NCCc1ccccc1)C1Cc2c(-c3ccccc3)ccnc2O1 (stereo unspecified)	·	·	·	·	–	·	·
Cc1cc(NC(=O)c2ccc(F)cc2)n(-c2ccccn2)n1	–	–	–	–	–	·	·
N/C(=N\OC(=O)c1cccnc1)c1ccc(Cl)cc1Cl	–	–	40.6	43.8	–	41.0	–
CCCC1=Nc2cc(C(=O)NCCN3CCOCC3)ccc2Sc2ccccc21	–	–	–	–	–	·	·
COc1cc(-c2c(-c3ccsc3)sc3ccccc23)cc(OC)c1OC	–	–	–	–	–	·	·
C[C@@H]1CCCCO[C@H](CN(C)C(=O)c2ccccc2)[C@@H](C)CN([C@H](C)CO)C(=O)c2cc(NC(=O)c3ccncc3)ccc2O1	·	·	·	·	–	·	·
SMILES	Mdm2-MdmX inh	tim23-1 inh	TIM10 inh	tim10-1 inh	MPTP block	tim10-1 confirm	tim10 confirm
CC(C)(C)c1ccc(CSc2nnc(-c3ccccn3)n2Cc2ccco2)cc1	–	–	45.0	42.0	–	48.2	37.8
CCOC(=O)C1(CCOc2ccccc2)CCN(Cc2cccc(OC)c2)CC1	·	·	·	·	–	·	·
C[C@@H]1CN([C@@H](C)CO)C(=O)c2cc(Br)cnc2O[C@H]1CN(C)C(=O)Cc1ccccn1	·	·	·	·	–	·	·
CC12C(=O)N(c3ccc(OC(=O)c4ccco4)cc3)C(=O)C1C1c3ccccc3C2c2ccccc21 (stereo unspecified)	–	–	–	–	–	·	·
O=C(COc1cccc(C(F)(F)F)c1)Nc1ccc(S(=O)(=O)N2CCCCC2)cc1	–	–	44.9	43.3	–	49.3	59.0
COCCNC(=O)C1(C)CCN(Cc2cccc(Oc3ccccc3)c2)C1 (stereo unspecified)	·	·	·	·	–	·	·
Cc1cc(C(=O)CCl)c(C)n1-c1cccc(S(=O)(=O)N2CCOCC2)c1	–	–	45.6	47.6	·	30.4	46.1
O=C(Nc1ccc(Oc2cccc(C(F)(F)F)c2)nc1)c1ccco1	–	–	–	–	–	·	·
CC(=O)C1=C(O)CC(c2ccccc2)CC1=NCCc1c(C)[nH]c2ccc(C)cc12 (stereo unspecified)	–	–	–	–	–	·	·
O=c1c(-c2ccc(Br)cc2)[n+]([O-])c2ccccc2n1OCc1ccccc1	–	–	–	–	–	·	·
Cc1ccc(-c2nn(-c3ccccc3)cc2C=C2SC(=S)N(CCS(=O)(=O)O)C2=O)cc1	·	·	·	·	–	·	·
CC(C)Nc1ncnc2c1ncn2[C@H]1CN(Cc2ccc(F)cc2)C[C@@H](CO)O1	·	·	·	·	–	·	·
Cc1nnc(SCC(=O)N2c3ccccc3Sc3ccccc32)n1N	–	–	–	–	–	·	·
Cc1ccc2cc3cc(C(=O)NCCCN4CCc5ccccc5C4)oc3nc2c1	–	–	64	51	–	35	–
CC(C)c1ccc(/C=c2\sc3nc(-c4ccncc4)nn3c2=O)cc1	–	–	44	49	–	30	–
Oc1ccc(Br)cc1-c1cc(-c2ccccc2)n[nH]1	–	–	58.3	47.3	–	–	–
CC1C=CC=CC=CC=CC=CC=CC=CC(OC2OC(C)C(O)C(N)C2O)CC2OC(O)(CC(O)CC(O)C(O)CCC(O)CC(O)CC(=O)OC(C)C(C)C1O)CC(O)C2C(=O)O (stereo unspecified)	·	·	·	·	–	·	·
CCC(=O)N1CCc2cc(Br)cc(S(=O)(=O)N3CCCCCC3)c21	–	–	–	–	–	·	·
Cc1cnc(NC(=O)C2(C)CCN2C(=O)C(C)C)s1 (stereo unspecified)	·	·	·	·	–	·	·
CN1/C(=C\C(=S)Nc2ccccc2)C(C)(C)c2ccccc21	–	–	48	51	–	47	56
Clc1cccc(CN2CCc3c([nH]c4ccccc34)C2)c1Cl	–	–	60	72	–	66	66
OC1CCC(NC(=S)Nc2ccc(SC(F)F)cc2)CC1 (stereo unspecified)	–	–	–	–	–	·	·
CC1CCCC(NC(=O)Nc2cccs2)C1C (stereo unspecified)	–	–	56.3	55.5	–	65.2	52.5
Cc1ccc2c(c1)nnn2C1CCN(C(=O)C23CC4CC(CC(C4)C2)C3)CC1	–	–	42	60	–	41	38
O=C(CSCc1ccc(Br)cc1)N=Nc1c(O)[nH]c2ccccc12	–	–	43.0	44.9	–	40.1	33.5
Oc1ccccc1CN1CCC(C(O)(c2ccccc2)c2ccccc2)CC1	–	–	51	43	–	36	41
CCCN(CCC)CCCNC(=O)c1cc2cc3ccc(Cl)cc3nc2o1	–	–	60	58	–	39	41
Cc1cc(Cl)ccc1OCC(=O)Nc1nc(-c2cccs2)cs1	–	–	43	49	–	41	–
CCCCNC(=S)N/N=C/c1ccc(C)s1	–	–	58.4	56.8	–	42.5	53.7

High-throughput results: PubChem BioAssay, Sanford-Burnham Center for Chemical Genomics
